Only some compounds are listed: those with a hit (about 3.6% of all), similar ones and a draw of the others.
DUSP3 inh = DUSP3 (human) phosphatase inhibition | P51452 | recombinant VHR phosphatase, pNPP absorbance | inhibition, % at 13.3 µM | actives 0.52% (n = 290,000); in the data active = inhibition above about 50%
Mtb hypoxia rep = Mtb hypoxia fluorescent reporter inhibition; fluorescence inhibition, % (concentration not given with the values); actives 0.1% (n = 300,000); M. tuberculosis hypoxia-regulated fluorescent reporter, fluorescence; AID 1159583; in the data active = fluorescence inhibition mostly above about 23%, no sharp cut-off; inactive = mostly below about 17%
GDH-TPI counter-1 = counter-screen for M. tuberculosis FBA inhibitors: GDH-TPI coupled enzymes | GDH-TPI coupled enzyme counterscreen, NADH absorbance | inhibition, % at 4.8 µM | actives 1.2% (n = 360,000) | AID 588335; in the data active = inhibition above about 30%
Mtb FBA inh = inhibitors of M. tuberculosis fructose-bisphosphate aldolase; P9WQA3; purified M. tuberculosis FBA, fluorescence read-out; inhibition, % at 1 µM; actives 2.3% (n = 360,000); AID 588726
Target sequence (P9WQA3 whole entry, looked up): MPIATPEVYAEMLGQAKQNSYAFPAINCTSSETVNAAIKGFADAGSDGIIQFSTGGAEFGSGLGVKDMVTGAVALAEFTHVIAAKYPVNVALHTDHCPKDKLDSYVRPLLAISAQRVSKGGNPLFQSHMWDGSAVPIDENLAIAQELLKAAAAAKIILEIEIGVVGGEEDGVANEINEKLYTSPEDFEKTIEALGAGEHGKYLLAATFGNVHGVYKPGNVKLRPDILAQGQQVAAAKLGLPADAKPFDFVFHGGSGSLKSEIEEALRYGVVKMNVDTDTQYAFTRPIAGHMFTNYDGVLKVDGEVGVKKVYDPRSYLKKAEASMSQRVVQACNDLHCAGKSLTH
Mtb betalactam = beta-lactam sensitization of Mtb H37Rv; M. tuberculosis H37Rv growth with meropenem, percent inhibition; actives 0.27% (n = 330,000); inhibition, % at 25 µM; call rule not given here;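 note: growth measured after seven days incubation then overnight dye step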
Mtb FBA confirm = Mtb FBA inhibition, confirmed. AID 651616. actives 78% (n = 5,600). purified M. tuberculosis FBA, fluorescence read-out. shares compounds with Mtb FBA inh. inhibition, % at 1 µM
GDH-TPI counter-2 = inhibits GDH-TPI coupling enzymes, flagging Mtb FBA hits; shares compounds with Mtb FBA inh; GDH-TPI coupled enzyme counterscreen, fluorescence; inhibition, % at 1 µM; actives 81% (n = 5,600); AID 652141; in the data active = inhibition above about 10%
GDH-TPI DR = counter-screen for M. tuberculosis FBA inhibitors: GDH-TPI dose response | shares compounds with Mtb FBA inh | GDH-TPI coupled enzyme assay, fluorescence, artifact counterscreen | IC50, µM | actives 79% (n = 170); call rule not given here
Large screens that a line does not name were inactive (follow-up assays come after a bar, where shown). Cut-off read from the data, not from the text of the source, unless noted: active = inhibition above about 27%; inactive = the rest.

N#CCCn1cc(C(=O)Nc2ccc(C(=O)O)cc2)c(-c2ccc([N+](=O)[O-])cc2)n1	none
CCOC(=O)Cc1cc(=O)n2[nH]c(-c3ccccc3)cc2n1	none
CCC(=O)N1CCN(CCN=CC2=C(O)CC(c3ccc(OC)cc3)CC2=O)CC1 (stereo not given)	Mtb FBA inh 59 | Mtb FBA confirm 88 | GDH-TPI counter-2 82
O=C(Nc1ccc2c(c1)OCCO2)c1cccs1	Mtb FBA inh 38 | Mtb FBA confirm inactive | GDH-TPI counter-2 inactive | GDH-TPI DR inactive
CC1(C)CC(n2c(NCCO)nc3c(c2=O)C2(CCCC2)Cc2ccccc2-3)CCO1 (stereo not given)	Mtb FBA inh 38 | Mtb FBA confirm active | GDH-TPI counter-2 193
O=C(O)CCNC(=O)COc1ccc2c3c(c(=O)oc2c1)CCCC3	Mtb FBA inh 66 | Mtb FBA confirm 40 | GDH-TPI counter-2 35
CC(C)Oc1ccccc1C=NNC(=O)C1CCCC1	none (no result: DUSP3 inh, GDH-TPI counter-1, Mtb FBA inh, Mtb betalactam)
COc1ccc(-c2ccc(C)cc2)cc1C1C2C=CCC[C@@]2(C)C(=O)N1Cc1ccccc1 (stereo not given in full)	none (no result: DUSP3 inh, GDH-TPI counter-1, Mtb FBA inh, Mtb betalactam)
COc1cc(C=Nc2ccccc2C(=O)Nc2ccccc2)cc(OC)c1OC	Mtb FBA inh 51 | Mtb FBA confirm active | GDH-TPI counter-2 active
CCOC(=O)Cc1cc(=O)n2[nH]c(-c3ccccc3)c(-c3ccccc3)c2n1	Mtb FBA inh 43 | Mtb FBA confirm 81 | GDH-TPI counter-2 67
CCc1noc(C)c1C(=O)N1CCN(S(=O)(=O)c2ccc(Cl)cc2)CC1	Mtb FBA inh 33 (no result: DUSP3 inh) | Mtb FBA confirm 94 | GDH-TPI counter-2 79
CC(C)C[C@@]12C(=O)N(c3cccc(F)c3)C(=O)N1C(c1ccc(F)cc1)C1C(=O)N(C3CCCCC3)C(=O)C12 (stereo not given in full)	none (no result: DUSP3 inh, GDH-TPI counter-1, Mtb FBA inh, Mtb betalactam)
COC(=O)C1=CN(Cc2ccccc2)C=C(C(=O)OC)C1c1ccc(OC)c(OC)c1	none
COc1ccc(OC)c(/C=N\NC(=O)c2ccc(=O)n(C)c2)c1	none (no result: Mtb hypoxia rep)
NNc1ccc2c(C(F)(F)F)cc(C(F)(F)F)nc2n1	Mtb FBA inh 30 | Mtb FBA confirm 80 | GDH-TPI counter-2 62
COc1cc(C(=O)NN=Cc2sc(N3CCOCC3)nc2-c2ccccc2)cc(OC)c1OC	none (no result: DUSP3 inh, GDH-TPI counter-1, Mtb FBA inh, Mtb betalactam)
OC1c2c(F)cccc2N=C2CCCCN21 (stereo not given)	Mtb FBA inh 38 (no result: DUSP3 inh, Mtb hypoxia rep, Mtb betalactam) | Mtb FBA confirm 176 | GDH-TPI counter-2 162
O=C(CN1C(=O)c2cccc3cccc(c23)C1=O)N1CCOCC1	Mtb FBA inh 29.3 | Mtb FBA confirm 46.1 | GDH-TPI counter-2 38.6
COc1cc(OC)cc(C(=O)NC(C(=O)OCC(=O)Nc2ccc(C(N)=O)cc2)C(C)C)c1 (stereo not given)	none (no result: DUSP3 inh, GDH-TPI counter-1, Mtb FBA inh, Mtb betalactam)
COc1cc(C=NOCC(=O)Nc2cc(C)on2)ccc1OCc1ccccc1	none (no result: DUSP3 inh, GDH-TPI counter-1, Mtb FBA inh, Mtb betalactam)
C=CCOc1ccc(/C=N/NC(=O)C(=O)Nc2ccccn2)cc1OC	none (no result: Mtb hypoxia rep)
CC1(C)Oc2ccc3ccc(=O)oc3c2C[C@H]1O[C@@H]1O[C@H](CO)[C@@H](O)[C@H](O)[C@H]1O	Mtb FBA inh 55 (no result: DUSP3 inh, Mtb hypoxia rep) | Mtb FBA confirm inactive | GDH-TPI counter-2 12
Cn1c2ccccc2c(=O)c2cc(C#CC3(O)CCCCC3)ccc21	Mtb FBA inh 93 (no result: Mtb betalactam) | Mtb FBA confirm inactive | GDH-TPI counter-2 inactive
CC(C)c1ccc(C=Nn2nnnc2Nc2ccccc2)cc1	none (no result: DUSP3 inh, GDH-TPI counter-1, Mtb FBA inh, Mtb betalactam)
CC1CCCCN1Cc1c(O)ccc2c(=O)c(-c3ccc(Cl)cc3)coc12 (stereo not given)	Mtb FBA inh 52 | Mtb FBA confirm 123 | GDH-TPI counter-2 103
CC(Oc1ccc2c3c(c(=O)oc2c1)CCCC3)C(=O)NCCN1CCOCC1 (stereo not given)	Mtb FBA inh 51 | Mtb FBA confirm 76 | GDH-TPI counter-2 61
Nc1ccccc1C(=O)NCc1ccc(Cl)cc1	Mtb FBA inh 49.4 | Mtb FBA confirm 160.5 | GDH-TPI counter-2 139.0
CNC(=O)c1ccc(-c2ccccc2)s1	Mtb FBA inh 28 (no result: Mtb hypoxia rep) | Mtb FBA confirm 78 | GDH-TPI counter-2 53
CCOCCCNC(=O)c1cc2c(-c3ccc(Cl)cc3)nn(C)c2s1	Mtb FBA inh 63 (no result: Mtb hypoxia rep) | Mtb FBA confirm 71 | GDH-TPI counter-2 55
COCCNC(=O)c1cc2c(=O)[nH]c3ccccc3c2s1	Mtb FBA inh 77.9 | Mtb FBA confirm 102.2 | GDH-TPI counter-2 84.0

Screening data as filed in PubChem BioAssay.
